The source of these data is PubChem BioAssay (NCATS).

Experiment [1] addresses Estrogen receptor (Homo sapiens) (UniProt P03372). Kind of experiment: qHTS assay for small molecule antagonists of estrogen receptor alpha signaling (AID 588513; active means well fitted curve in the direction sought with a large enough effect in the signal ratio, with a control signal flat, not every such curve was filed as active; the % refers to the signal ratio; further: on the % scale 0 is the no-effect control and ±100 the full control effect). The procedure, abridged:
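Beta-lactamase reporter, antagonist mode, HEK 293 GripTite cells; 0.5nM E2 stimulus, 18 h, 37 C; CCF4 dye 2 h RT; fluorescence. IC50 and efficacy from Hill fits, normalized to E2 and DMSO.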
In general terms: Quantitative high-throughput screening tests each substance at several concentrations.

Experiment [2] shares this target. Kind of experiment: qHTS assay for small molecule agonists of estrogen receptor alpha signaling (AID 588514).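 Further: 0% = vehicle only and 100% = reference agonist; nearly all actives have a fitted effect of over 70% in size.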 The procedure, abridged: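 EC50 and efficacy came from Hill fits of beta-lactamase reporter signal (CCF4 dye, 2 h at room temperature) scaled between DMSO and 20 nM 17-beta-estradiol. Agonist mode: HEK293 ER-alpha-UAS-bla cells in charcoal/dextran-stripped serum medium, 18 h compound exposure at 37 C.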

A short description of experiment [3]: qHTS assay for small molecule antagonists of peroxisome proliferator-activated receptor delta signaling (AID 588535).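 Further: cells co-treated with a PPAR-delta agonist as stimulator during compound exposure.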 As to conditions: HEK293T PPARd-UAS-bla, beta-lactamase FRET ratio, 18 h; 460 nm channel. The procedure, abridged: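 Fluorescence from CCF4-loaded GeneBLAzer PPAR-delta-UAS-bla HEK293T cells (2 hrs RT loading) quantified reporter inhibition after an 18 hr, 37 C compound exposure across a titration.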

Experiment [4] deals with Peroxisome proliferator-activated receptor gamma (Homo sapiens) (UniProt P37231). Briefly: qHTS assay for small molecule agonists of peroxisome proliferator-activated receptor gamma signaling (AID 588536; active means well fitted curve in the direction sought with a large enough effect in the signal ratio, with a control signal flat, not every such curve was filed as active; the % refers to the signal ratio;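 further: 0% = DMSO basal wells and 100% = rosiglitazone at 2 µM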). The procedure, abridged: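 This is an agonist-mode beta-lactamase reporter assay in HEK293 PPAR-gamma-UAS-bla cells with 1% charcoal/dextran FBS. Compound titrations ran 16 h at 37 C before CCF4 detection. EC50 and efficacy are Hill fits scaled to 2 uM rosiglitazone (100%) and DMSO basal.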
Peroxisome proliferator-activated receptor gamma (Homo sapiens), sequence (P37231 whole entry, looked up): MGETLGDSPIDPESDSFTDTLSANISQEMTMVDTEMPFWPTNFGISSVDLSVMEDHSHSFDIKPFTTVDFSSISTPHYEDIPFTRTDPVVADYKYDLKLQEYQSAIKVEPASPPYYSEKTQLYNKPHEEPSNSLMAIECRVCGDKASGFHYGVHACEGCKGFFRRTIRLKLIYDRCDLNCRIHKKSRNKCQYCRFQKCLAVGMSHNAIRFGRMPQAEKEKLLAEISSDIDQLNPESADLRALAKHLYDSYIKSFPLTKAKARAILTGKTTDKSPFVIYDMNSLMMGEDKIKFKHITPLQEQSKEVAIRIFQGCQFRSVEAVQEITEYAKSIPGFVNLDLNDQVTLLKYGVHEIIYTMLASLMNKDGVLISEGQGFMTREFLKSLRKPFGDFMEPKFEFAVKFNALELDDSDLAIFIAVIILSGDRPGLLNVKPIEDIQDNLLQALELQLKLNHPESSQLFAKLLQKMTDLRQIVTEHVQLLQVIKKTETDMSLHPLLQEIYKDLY

The target is the same in experiment [5]. Kind of experiment: qHTS assay for small molecule antagonists of peroxisome proliferator-activated receptor gamma signaling (AID 588537; active means well fitted inhibition curve with a large enough effect in the signal ratio, with a control signal flat, not every such curve was filed as active; the % refers to the signal ratio;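 further: reporter cells co-stimulated with 50 nM rosiglitazone agonist during compound treatment; % of control where 0% means no effect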). The procedure, abridged: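 Fluorescence at 460 and 530 nm (405 nm excitation) reported beta-lactamase cleavage of CCF4 after 2 h room-temperature loading. HEK293 reporter cells in 1% charcoal/dextran-treated FBS had received compound and rosiglitazone for 16 h.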

Experiment [6] concerns the target Vitamin D3 receptor (Homo sapiens) (UniProt P11473). Kind of experiment: qHTS assay for small molecule agonists of vitamin D receptor signaling (AID 588543).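 Further: 0% = DMSO basal and 100% = reference agonist control.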 The procedure, abridged:
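β-lactamase reporter, VDR-UAS-bla HEK293T, agonist mode. Cells plated 5 h at 37 °C, compound titration 16 h at 37 °C, CCF4 dye 2 h RT, ratio 460/530 nm. Hill fit → EC50, efficacy vs 50 nM 1α,25-(OH)2D3.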

The target in experiment [7] is Thyroid hormone receptor beta (Homo sapiens) (UniProt P10828). Briefly: qHTS assay for small molecule agonists of thyroid hormone receptor beta signaling (AID 588545).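 Further: 0% = DMSO only and 100% = 10 nM T3.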 The procedure, abridged: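 Stimulation of a TR-driven beta-lactamase reporter was quantified in GripTite HEK 293 cells. Compound series ran for 18 hrs; curves were normalized to T3 and DMSO controls and fitted to yield EC50.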
Thyroid hormone receptor beta (Homo sapiens), sequence (P10828 whole entry, looked up): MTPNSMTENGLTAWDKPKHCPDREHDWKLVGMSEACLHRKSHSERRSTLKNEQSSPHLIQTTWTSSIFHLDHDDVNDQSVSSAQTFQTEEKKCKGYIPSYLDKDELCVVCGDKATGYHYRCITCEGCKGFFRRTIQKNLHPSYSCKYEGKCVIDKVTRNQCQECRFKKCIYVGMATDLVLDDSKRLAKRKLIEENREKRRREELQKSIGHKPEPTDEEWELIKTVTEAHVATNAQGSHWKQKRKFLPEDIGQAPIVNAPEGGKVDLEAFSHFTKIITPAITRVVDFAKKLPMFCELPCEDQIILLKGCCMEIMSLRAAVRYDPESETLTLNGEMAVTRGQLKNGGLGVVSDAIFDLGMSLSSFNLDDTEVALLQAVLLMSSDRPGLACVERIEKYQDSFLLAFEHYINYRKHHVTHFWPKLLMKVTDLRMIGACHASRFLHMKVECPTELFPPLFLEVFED

Experiment [8] is described as follows: qHTS assay for small molecule antagonists of retinoid X receptor alpha signaling (AID 588546; active means well fitted inhibition curve with a large enough effect in the signal ratio, with a control signal flat, not every such curve was filed as active; the % refers to the signal ratio;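 further: cells stimulated with 9-cis-retinoic acid as agonist; on the % scale 0 is the no-effect control and ±100 the full control effect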). As to conditions: HEK293T RXRa-UAS-bla, beta-lactamase ratio, antagonist mode; measured here: W530 green channel, cytotoxicity proxy. The procedure, abridged: (§1)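 Beta-lactamase reporter inhibition, read as CCF4 fluorescence ratio (ex 405, em 460/530 nm) after 2 h at RT. HEK293T UAS-bla cells, 2500/well, were stimulated with 9-cis-RA at 500 or 100 nM final alongside test compound for 18 h at 37 C.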

The target in experiment [9] is Retinoic acid receptor RXR-alpha (Homo sapiens) (UniProt P19793). Described as above. To be noted: HEK293T RXRa-UAS-bla, beta-lactamase ratio, antagonist mode. In a few lines: as §1
Retinoic acid receptor RXR-alpha (Homo sapiens), sequence (P19793 whole entry, looked up): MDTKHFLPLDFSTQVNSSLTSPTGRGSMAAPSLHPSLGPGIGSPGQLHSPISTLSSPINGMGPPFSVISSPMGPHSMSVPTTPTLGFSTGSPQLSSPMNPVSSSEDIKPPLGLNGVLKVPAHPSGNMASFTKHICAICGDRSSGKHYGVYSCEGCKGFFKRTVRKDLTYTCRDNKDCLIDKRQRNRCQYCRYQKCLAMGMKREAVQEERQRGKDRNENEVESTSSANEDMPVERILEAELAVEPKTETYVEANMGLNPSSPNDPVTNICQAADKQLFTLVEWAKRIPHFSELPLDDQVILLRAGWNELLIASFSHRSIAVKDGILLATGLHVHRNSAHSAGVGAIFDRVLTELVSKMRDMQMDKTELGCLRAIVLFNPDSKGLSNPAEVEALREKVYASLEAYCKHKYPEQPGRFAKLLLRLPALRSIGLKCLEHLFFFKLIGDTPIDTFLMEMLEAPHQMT
Experiment [10] in a line: qHTS assay for small molecule activators of the nuclear factor-kappa B (NF-kB) signaling pathway (AID 651749; active means well fitted activation curve with a large enough effect in the signal ratio; the % refers to the signal ratio; further: series mostly up to about 77 µM; % of control where 0% means no effect). As to conditions: NF-kB-bla ME-180 cells, beta-lactamase FRET ratio, 16 h; activation: stronger effect = higher value. In a few lines: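 In this qHTS format, compounds acting as activators increase NF-kB-driven beta-lactamase in ME-180 cells, measured as disrupted FRET after 16 hr exposure at 37C and 5% CO2.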

Experiment [11] can be described thus: qHTS assay for environmental chemicals that activate the Aryl hydrocarbon Receptor (AhR) signaling pathway (AID 651777; active means well fitted curve in the direction sought with a large enough effect; an effect the other way counts as inactive or inconclusive; further: % of control where 0% means no effect; nearly all actives have a fitted effect of over 15% in size). As to conditions: 1A2-DRE human hepatoma cells, luciferase, 24 h; activation: stronger effect = higher value. The procedure, abridged: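 Induction of CYP1A2 transcription through AhR is detected by luciferase in 1A2-DRE hepatoma cells. Compounds or DMSO act for 24 hr at 37 C before a 30 min One-Glo step at room temperature.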

Experiment [12] addresses Peroxisome proliferator-activated receptor alpha (Homo sapiens) (UniProt Q07869). Kind of experiment: qHTS assay for small molecule agonists of the peroxisome proliferator-activated receptor alpha (PPARalpha) signaling pathway (AID 651778; active means well fitted curve in the direction sought with a large enough effect; an effect the other way counts as inactive or inconclusive; further: % of control where 0% means no effect). To be noted: PathHunter PPARalpha complementation, chemiluminescence, 6 h; max response: stronger effect = higher value. The procedure, abridged: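 Enzyme-fragment complementation assay in which ligand-bound PPARalpha translocates and forms an active enzyme that generates chemiluminescence. Cells were plated overnight, exposed to compound for 6 hr at 37 C, and then given detection reagent for 60 min at room temperature.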

Experiment [13] in a line: qHTS assay for small molecule agonists of the antioxidant response element (ARE) signaling pathway measured by Nrf2-dependant transcriptional activity - cell viability counter screen (AID 720653; active means well fitted curve in the direction sought with a large enough effect in the repeat runs; an effect the other way counts as inactive or inconclusive; further: on the % scale 0 is the no-effect control and ±100 the full control effect). To be noted: ARE-bla HepG2 viability, CellTiter-Glo ATP luminescence, 16 h; max response: stronger effect = lower value. In a few lines:
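ARE-bla HepG2 cells treated with compounds for 16 h at 37C; this counter screen measures viability as intracellular ATP by CellTiter-Glo luminescence after 30 min at room temperature.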

A short description of experiment [14]: qHTS assay for cell viability of HEK293 cells (AID 743288; active means well fitted curve in the direction sought with a large enough effect; an effect the other way counts as inactive or inconclusive; further: on the % scale 0 is the no-effect control and ±100 the full control effect; nearly all actives have a fitted effect of over 50% in size). As to conditions: ATP luminescence (CellTiter-Glo), 18 h; max response: stronger effect = lower value. The procedure, abridged:
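ATP luminescence (CellTiter-Glo) reports metabolically competent cell number after parental HEK293 cells, 2,000/well, were treated with DMSO-dissolved compounds for 18 h at 37 C; reagent incubation 30 min, room temperature.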

Experiment [15] can be described thus: qHTS assay for cell viability of the p53RE-bla HCT-116 cell line (AID 743292; active means well fitted curve in the direction sought with a large enough effect; an effect the other way counts as inactive or inconclusive; further: on the % scale 0 is the no-effect control and ±100 the full control effect; nearly all actives have a fitted effect of over 55% in size). In a few lines: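 In this qHTS counter-screen, metabolically competent p53RE-bla HCT-116 cells were counted via their ATP content. Compounds were applied for 16 h at 37 C and luciferase-coupled luminescence was measured.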
Experiment [16] in a line: qHTS assay for small molecule activators of the human pregnane X receptor (PXR) signaling pathway (AID 720659; call rule not given here; further: 0% is about no effect).
Experiment [17] deals with Vitamin D3 receptor (Homo sapiens) (UniProt P11473). Briefly: qHTS assay for small molecule antagonists of vitamin D receptor signaling (AID 588541).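 Further: receptor activated by calcitriol during compound treatment; series mostly up to about 77 µM; on the % scale 0 is the no-effect control and ±100 the full control effect.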 In a few lines:
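VDR-UAS-bla HEK293T cells in 2% charcoal-stripped FBS were stimulated with 1-alpha,25-dihydroxyvitamin D3 (3 nM final) plus compound for 16 h at 37 C. The beta-lactamase CCF4 readout was normalized to 50 nM agonist and DMSO, and Hill fits gave IC50.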

Experiment [18] in a line: qHTS assay for small molecule agonists of retinoid X receptor alpha signaling (AID 588544).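 On activation: 0% = DMSO basal wells and 100% = reference agonist.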 As to conditions: HEK293T RXRa-UAS-bla, beta-lactamase reporter, 18 h; 530 nm emission.
Experiment [19] deals with Retinoic acid receptor RXR-alpha (Homo sapiens) (UniProt P19793). Described as above.
The target in experiment [20] is Nuclear receptor subfamily 1 group I member 2 (Rattus norvegicus) (UniProt Q9R1A7). Kind of experiment: qHTS assay for small molecule activators of the rat pregnane X receptor (rPXR) signaling pathway (AID 651751; call rule not given here; further: 0% is about no effect). As to conditions: rPXR reporter cells, luciferase (One-Glo), 24 h.
Nuclear receptor subfamily 1 group I member 2 (Rattus norvegicus), sequence (Q9R1A7 whole entry, looked up): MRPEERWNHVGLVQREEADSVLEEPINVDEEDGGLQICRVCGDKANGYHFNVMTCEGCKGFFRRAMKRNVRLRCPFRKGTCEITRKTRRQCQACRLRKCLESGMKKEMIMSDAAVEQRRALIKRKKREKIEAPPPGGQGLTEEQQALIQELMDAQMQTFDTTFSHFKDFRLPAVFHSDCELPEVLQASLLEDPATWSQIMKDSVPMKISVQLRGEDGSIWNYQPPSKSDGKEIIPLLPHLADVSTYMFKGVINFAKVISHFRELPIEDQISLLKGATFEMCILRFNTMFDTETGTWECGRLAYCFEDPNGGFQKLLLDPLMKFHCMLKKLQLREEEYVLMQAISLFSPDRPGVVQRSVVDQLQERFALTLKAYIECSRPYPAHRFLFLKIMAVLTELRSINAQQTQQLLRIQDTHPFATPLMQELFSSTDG

Records with an inconclusive call do not appear. Active and inactive are the calls of the source. Unless noted, the call rests on the fitted dose curve.

Peroxisome proliferator-activated receptor alpha (Homo sapiens), sequence (Q07869 whole entry, looked up, the tested form may be a part): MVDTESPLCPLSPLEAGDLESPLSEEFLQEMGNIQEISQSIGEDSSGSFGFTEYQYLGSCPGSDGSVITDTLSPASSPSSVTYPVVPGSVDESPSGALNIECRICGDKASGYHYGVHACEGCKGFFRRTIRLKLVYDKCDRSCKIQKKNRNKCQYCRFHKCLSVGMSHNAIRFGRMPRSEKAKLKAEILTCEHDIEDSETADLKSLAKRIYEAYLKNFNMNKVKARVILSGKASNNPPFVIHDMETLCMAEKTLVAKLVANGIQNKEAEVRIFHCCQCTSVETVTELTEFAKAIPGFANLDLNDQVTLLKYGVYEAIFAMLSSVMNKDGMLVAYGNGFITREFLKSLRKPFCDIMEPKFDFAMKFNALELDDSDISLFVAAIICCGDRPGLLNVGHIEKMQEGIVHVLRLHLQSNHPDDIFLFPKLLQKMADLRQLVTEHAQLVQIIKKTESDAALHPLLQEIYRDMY
Estrogen receptor (Homo sapiens), sequence (P03372 whole entry, looked up): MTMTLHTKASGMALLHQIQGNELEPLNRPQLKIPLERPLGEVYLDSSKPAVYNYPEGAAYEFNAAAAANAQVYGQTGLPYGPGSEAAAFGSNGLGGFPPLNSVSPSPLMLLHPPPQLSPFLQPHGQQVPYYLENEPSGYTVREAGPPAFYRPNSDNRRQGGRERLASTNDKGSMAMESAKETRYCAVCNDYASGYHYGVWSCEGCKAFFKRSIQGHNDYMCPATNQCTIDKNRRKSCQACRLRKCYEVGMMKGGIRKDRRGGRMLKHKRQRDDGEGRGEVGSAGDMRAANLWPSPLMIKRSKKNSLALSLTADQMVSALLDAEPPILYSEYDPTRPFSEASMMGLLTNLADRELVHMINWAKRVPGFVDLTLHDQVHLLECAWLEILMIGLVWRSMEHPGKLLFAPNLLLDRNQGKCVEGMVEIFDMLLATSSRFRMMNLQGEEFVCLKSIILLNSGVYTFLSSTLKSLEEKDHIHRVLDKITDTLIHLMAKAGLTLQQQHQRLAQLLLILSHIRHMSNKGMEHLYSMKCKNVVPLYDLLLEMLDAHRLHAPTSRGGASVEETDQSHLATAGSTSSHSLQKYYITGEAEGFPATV
Vitamin D3 receptor (Homo sapiens), sequence (P11473 whole entry, looked up): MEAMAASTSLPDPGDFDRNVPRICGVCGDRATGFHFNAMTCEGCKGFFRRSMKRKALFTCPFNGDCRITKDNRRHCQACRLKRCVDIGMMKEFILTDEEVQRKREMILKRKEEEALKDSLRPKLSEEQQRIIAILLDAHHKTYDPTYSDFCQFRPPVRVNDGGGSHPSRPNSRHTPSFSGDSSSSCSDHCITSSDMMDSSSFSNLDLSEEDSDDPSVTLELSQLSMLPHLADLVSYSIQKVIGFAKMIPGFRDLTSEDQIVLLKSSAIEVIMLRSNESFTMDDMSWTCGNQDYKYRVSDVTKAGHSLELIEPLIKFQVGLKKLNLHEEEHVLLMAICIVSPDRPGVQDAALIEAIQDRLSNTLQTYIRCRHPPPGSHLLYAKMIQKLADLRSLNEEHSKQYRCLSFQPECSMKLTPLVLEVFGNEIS

Regarding `c1ccc(-c2ccc(-c3ccccc3)cc2)cc1`, the Potency result in experiment [1], in [2], in experiment [5], in experiment [7] and in [15] was “inactive” in each case. The max response in [3] was -0.983%; in experiment [8], -5.51%; in [9], 1.88% (inactive); in experiment [12], -0.186% (inactive); in experiment [13], -5.82% (inactive); in experiment [14], -2.69% (inactive). The molecule was classed as inactive in [4], in experiment [6] and in experiment [16]. Besides, the activation in experiment [10] is 0.439% (inactive); in experiment [11], 6.5% (inactive).
In the case of `CN(C)C(=O)Nc1ccccc1`, the Potency result in experiment [1], in [2], in [5], in experiment [17], in experiment [19] and in [7] was “inactive” in each case. In addition, in experiment [15], the Potency result is “inactive”. The max response in [3] is 13.2%; in [18], -10.1%; in [8], -0.672%; in experiment [9], -1.05% (inactive); in [12], -2.12% (inactive); in experiment [13] it was 1.07% (inactive). Further, the results for the max response in experiment [14] and in experiment [20] were 1.22% (inactive) and 1.09% (inactive), respectively. Further, the call in [4], in experiment [6] and in experiment [16] was inactive. Further, the activation in experiment [10] is -1.78% (inactive); in experiment [11], 2.58% (inactive).
`OC1CCC(C2CCCCC2)CC1` (stereo unspecified): the Potency entry in experiment [1], in experiment [2], in experiment [5], in [17], in [19] and in experiment [7] was “inactive” each time. In addition, the Potency result in experiment [15] is “inactive”. Also, the max response in [3] is -39.9%; in [18] it was -2.23%; in experiment [8], -5.21%; in experiment [9], 6.85% (inactive); in [12] it was -0.35% (inactive); in [13], -10.1% (inactive). Besides, the max response in experiment [14] was -12.9% (inactive); in [20], -2.53% (inactive). The call in [4], in [6] and in experiment [16] was inactive. In addition, the activation in experiment [11] was -1.51% (inactive).
With `CCOC(=O)CC(O)(CC(=O)OCC)C(=O)OCC`, the Potency entry in experiment [1], in experiment [2], in experiment [17], in experiment [19], in experiment [7] and in [15] was “inactive” in each case. The molecule was classed as inactive in experiment [4], in experiment [6] and in experiment [16]. Moreover, the max response in [18] was -10.3%; in experiment [8], -3.18%; in experiment [12], 0.853% (inactive); in experiment [13] it was -8.63% (inactive); in experiment [14], 3.07% (inactive); in experiment [20], -0.162% (inactive). In addition, the values for the activation in experiment [10] and in experiment [11] were -1.34% (inactive) and 0.341% (inactive), respectively.
Turning to `CCCCCCCCCCCO`, the Potency result in experiment [1], in [2], in experiment [7] and in [15] was “inactive” each time. Besides, the max response in [3] was -7.63%; in experiment [18] it was -10.8%; in [12], 1.65% (inactive); in experiment [13] it was 3.39% (inactive); in experiment [14], 4.45% (inactive); in experiment [20] it was 2% (inactive). Besides, the outcome in [4] and in experiment [6] was inactive. The activation is 0.0542% (inactive) in experiment [10] and -0.0375% (inactive) in [11].
Regarding `c1cc(-c2ccncc2)ccn1`, the Potency entry in [1], in [2], in experiment [5], in [17], in [19] and in experiment [7] was “inactive” throughout. Besides, the Potency entry in [15] was “inactive”. The result in experiment [4], in experiment [6] and in experiment [16] was inactive. Also, the max response is 22% in [18]; 17.1% in [8]; -37.6% (inactive) in [9]; 0.638% (inactive) in experiment [12]; -5.96% (inactive) in [13]; -10.3% (inactive) in [14]. The max response in experiment [20] is -2.25% (inactive). The activation was -1.45% (inactive) in experiment [10] and 0.354% (inactive) in [11].
On to `OCCOCCOCCOCCO`, for which the Potency entry in experiment [1], in [2], in experiment [17], in experiment [19], in experiment [7] and in experiment [15] was “inactive” throughout. Also, the max response was -5.22% in experiment [3]; 4.51% in [18]; -7.24% in [8]; -5.67% (inactive) in [9]; -1.11% (inactive) in experiment [12]; 2.46% (inactive) in experiment [13]. Besides, the max response in [14] is -2.22% (inactive). The molecule was called inactive in experiment [6]. Further, the activation in experiment [10] is -0.834% (inactive); in [11] it was 2.06% (inactive).
